Among the test systems are MST4; MTOR; MUSK; MYLK2; MYLK4; MYLK; MYO3A; MYO3B; NDR2; NEK10; NEK11; NEK1; NEK2; NEK3; NEK4; NEK5; NEK6.
Holding throughout (details): n = 1
In the next experiment the test system is T1, MST2.
T1 construct: gene STK3

The next experiment has as its system T2, MST3.
T2 construct: gene STK24

For another experiment, the system named is T3, NDR1.
T3 construct: gene STK38

[1] abbreviates: concentration: 1 μM, replicates: in singlicate.

Where two headings read alike, the source gives them in different places.
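Further: KINOMEscan kinase panel screen.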

With `CCn1c(-c2cccnc2O)nc2cnccc21` [SB-736715], the “%Inh” value with MST2 (setting [1]) worked out at 23%; in the experiment with MST3 (setting [1]) it was 0%; with MST4 (setting [1]), 0%; in the experiment with MTOR (setting [1]), 0%; in the experiment with MUSK (setting [1]), 0%; in the experiment with MYLK2 (setting [1]), 15%. In addition, the “%Inh” value in the experiment on MYLK4 (setting [1]) is recorded as 0%; in the experiment on MYLK (setting [1]), 0%; with MYO3A (setting [1]), 0%; with MYO3B (setting [1]), 3%; with NDR1 (setting [1]), 0%; with NDR2 (setting [1]) it was 0%. Also, the “%Inh” value in the experiment on NEK10 (setting [1]) was found to be 0%; with NEK11 (setting [1]) it was 0%; in the experiment on NEK1 (setting [1]), 0%; in the experiment on NEK2 (setting [1]), 0%; in the experiment on NEK3 (setting [1]), 21%; with NEK4 (setting [1]) it was 0%. Also, the “%Inh” value in the experiment with NEK5 (setting [1]) and in the experiment with NEK6 (setting [1]) was 0% in each case.

For the compound `Nc1ncnc2[nH]c(-c3ccccc3)nc12` [AH5015], the “%Inh” value is on record as 0% in the experiment with MST2 (setting [1]); 0% in the experiment with MST3 (setting [1]); 1% in the experiment with MST4 (setting [1]); 9% in the experiment with MTOR (setting [1]); 18% in the experiment on MUSK (setting [1]); 0% with MYLK2 (setting [1]). The “%Inh” value in the experiment on MYLK4 (setting [1]) is on record as 30%; with MYLK (setting [1]), 7%; in the experiment on MYO3A (setting [1]), 8%; in the experiment on MYO3B (setting [1]), 0%; in the experiment on NDR1 (setting [1]), 0%; in the experiment with NDR2 (setting [1]) it was 0%. In addition, the “%Inh” value in the experiment on NEK10 (setting [1]) is given as 49%; in the experiment on NEK11 (setting [1]), 71%; in the experiment on NEK1 (setting [1]), 4%; in the experiment on NEK2 (setting [1]), 18%; in the experiment on NEK3 (setting [1]), 53%; with NEK4 (setting [1]), 26%. Also, the “%Inh” value in the experiment on NEK5 (setting [1]) is recorded as 32%; with NEK6 (setting [1]), 0%.

In the case of `Cc1ccc(-c2cc(-c3c[nH]nc3-c3ccccn3)ccn2)cc1` [GW684088], the “%Inh” value turned out to be 3% with MST2 (setting [1]); 25% in the experiment with MST3 (setting [1]); 0% in the experiment on MST4 (setting [1]); 22% in the experiment with MTOR (setting [1]); 0% in the experiment with MUSK (setting [1]); 39% in the experiment with MYLK2 (setting [1]). In addition, the “%Inh” value in the experiment on MYLK4 (setting [1]) is listed as 13%; with MYLK (setting [1]), 18%; with MYO3A (setting [1]), 46%; in the experiment on MYO3B (setting [1]), 5%; with NDR1 (setting [1]) it was 20%; in the experiment on NDR2 (setting [1]), 47%. For the same compound, the “%Inh” value came out at 0% in the experiment on NEK10 (setting [1]); 30% with NEK11 (setting [1]); 0% in the experiment on NEK1 (setting [1]); 0% in the experiment with NEK2 (setting [1]); 8% with NEK3 (setting [1]); 0% in the experiment with NEK4 (setting [1]). The “%Inh” value in the experiment on NEK5 (setting [1]) stood at 11%; in the experiment with NEK6 (setting [1]), 0%.

For the compound `O=C(Nc1n[nH]c2cc(-c3cccc(F)c3F)ccc12)C1CC1` [SB-733894], the “%Inh” value in the experiment on MST2 (setting [1]) is 31%; in the experiment on MST3 (setting [1]), 0%; in the experiment on MST4 (setting [1]) it was 8%; in the experiment with MTOR (setting [1]) it was 0%; with MUSK (setting [1]) it was 0%; with MYLK2 (setting [1]) it was 90.2%. Further, the “%Inh” value in the experiment with MYLK4 (setting [1]) came out at 0%; in the experiment on MYLK (setting [1]), 8%; in the experiment on MYO3A (setting [1]) it was 2%; with MYO3B (setting [1]), 0%; with NDR1 (setting [1]), 5%; in the experiment with NDR2 (setting [1]), 0%. Further, the “%Inh” value in the experiment on NEK10 (setting [1]) amounted to 0%; in the experiment on NEK11 (setting [1]), 0%; with NEK1 (setting [1]), 0%; in the experiment on NEK2 (setting [1]) it was 5%; in the experiment on NEK3 (setting [1]), 39%; with NEK4 (setting [1]), 3%. In addition, the “%Inh” value in the experiment on NEK5 (setting [1]) and in the experiment on NEK6 (setting [1]) was 0% in each case.

For the compound `O=C(Nc1ccccc1)Nc1cccc(Oc2ccc3nccn3n2)c1`, the “%Inh” value in the experiment on MST2 (setting [1]) amounted to 0%; with MST3 (setting [1]), 3%; in the experiment with MST4 (setting [1]), 0%; in the experiment on MTOR (setting [1]), 21%; in the experiment with MUSK (setting [1]), 0%; in the experiment with MYLK2 (setting [1]), 0%. The “%Inh” value in the experiment on MYLK4 (setting [1]) is given as 0%; in the experiment on MYLK (setting [1]), 0%; in the experiment with MYO3A (setting [1]), 0%; with MYO3B (setting [1]) it was 0%; in the experiment on NDR1 (setting [1]), 4%; with NDR2 (setting [1]) it was 0%. Besides, the “%Inh” value worked out at 0% with NEK10 (setting [1]); 0% in the experiment on NEK11 (setting [1]); 0% in the experiment on NEK1 (setting [1]); 0% in the experiment on NEK2 (setting [1]); 8% in the experiment with NEK3 (setting [1]); 0% in the experiment on NEK4 (setting [1]). Moreover, the “%Inh” value in the experiment with NEK5 (setting [1]) and with NEK6 (setting [1]) was 0% throughout.

With `COC(=O)c1c(-c2ccccc2)c2cc(OC)ccc2c(=O)n1Cc1ccccc1`, the “%Inh” value stood at 26% with MST2 (setting [1]); 20% in the experiment on MST3 (setting [1]); 0% in the experiment with MST4 (setting [1]); 0% in the experiment on MTOR (setting [1]); 11% with MUSK (setting [1]); 0% in the experiment on MYLK2 (setting [1]). For the same compound, the “%Inh” value in the experiment with MYLK4 (setting [1]) stood at 8%; in the experiment with MYLK (setting [1]), 0%; in the experiment on MYO3A (setting [1]) it was 9%; with MYO3B (setting [1]) it was 0%; with NDR1 (setting [1]) it was 0%; in the experiment with NDR2 (setting [1]), 3%. The “%Inh” value came out at 0% in the experiment on NEK10 (setting [1]); 0% with NEK11 (setting [1]); 7% with NEK1 (setting [1]); 9% in the experiment with NEK2 (setting [1]); 16% in the experiment on NEK3 (setting [1]); 11% in the experiment on NEK4 (setting [1]). Further, the “%Inh” value with NEK5 (setting [1]) and in the experiment with NEK6 (setting [1]) was 0% in each case.

As to `COc1ccc(Nc2nccc(NCCNC(=O)Nc3ccccc3F)n2)cc1` [GSK1379901], the “%Inh” value in the experiment on MST2 (setting [1]) is listed as 0%; in the experiment with MST3 (setting [1]), 0%; in the experiment on MST4 (setting [1]), 0%; in the experiment with MTOR (setting [1]), 22%; in the experiment on MUSK (setting [1]) it was 15%; in the experiment on MYLK2 (setting [1]) it was 0%. In addition, the “%Inh” value in the experiment with MYLK4 (setting [1]) was determined as 0%; in the experiment on MYLK (setting [1]) it was 15%; with MYO3A (setting [1]), 12%; in the experiment with MYO3B (setting [1]), 0%; in the experiment with NDR1 (setting [1]), 26%; in the experiment on NDR2 (setting [1]) it was 0%. Moreover, the “%Inh” value is reported as 13% with NEK10 (setting [1]); 0% in the experiment on NEK11 (setting [1]); 0% in the experiment with NEK1 (setting [1]); 0% in the experiment on NEK2 (setting [1]); 19% with NEK3 (setting [1]); 0% with NEK4 (setting [1]). The “%Inh” value with NEK5 (setting [1]) is listed as 3%; in the experiment on NEK6 (setting [1]), 0%.

For the compound `O=C(Nc1ccc2c(c1)OCO2)NC1CCN(c2ccnc(Nc3ccc(F)cc3)n2)C1` (stereo not shown) [GSK1379724], the “%Inh” value with MST2 (setting [1]) is on record as 0%; in the experiment on MST3 (setting [1]), 0%; in the experiment on MST4 (setting [1]), 0%; in the experiment on MTOR (setting [1]), 5%; in the experiment with MUSK (setting [1]), 2%; in the experiment with MYLK2 (setting [1]) it was 1%. Moreover, the “%Inh” value stood at 0% in the experiment on MYLK4 (setting [1]); 0% with MYLK (setting [1]); 24% in the experiment on MYO3A (setting [1]); 0% with MYO3B (setting [1]); 0% with NDR1 (setting [1]); 0% in the experiment on NDR2 (setting [1]). Moreover, the “%Inh” value is on record as 11% with NEK10 (setting [1]); 0% in the experiment with NEK11 (setting [1]); 0% in the experiment with NEK1 (setting [1]); 0% with NEK2 (setting [1]); 17% in the experiment on NEK3 (setting [1]); 20% in the experiment on NEK4 (setting [1]). In addition, the “%Inh” value in the experiment with NEK5 (setting [1]) is reported as 25%; in the experiment on NEK6 (setting [1]) it was 0%.

As to `COc1ccc2nc(-c3cccc(C)n3)nc(Nc3ccncc3)c2c1` [GSK204919], the “%Inh” value in the experiment with MST2 (setting [1]) is reported as 0%; in the experiment on MST3 (setting [1]) it was 0%; in the experiment with MST4 (setting [1]), 0%; in the experiment with MTOR (setting [1]), 43%; in the experiment with MUSK (setting [1]) it was 1%; in the experiment with MYLK2 (setting [1]) it was 0%. Besides, the “%Inh” value in the experiment on MYLK4 (setting [1]) is recorded as 0%; with MYLK (setting [1]) it was 5%; with MYO3A (setting [1]), 0%; in the experiment with MYO3B (setting [1]) it was 0%; in the experiment with NDR1 (setting [1]) it was 0%; with NDR2 (setting [1]) it was 0%. Besides, the “%Inh” value in the experiment with NEK10 (setting [1]) is 3%; in the experiment with NEK11 (setting [1]), 7%; in the experiment with NEK1 (setting [1]) it was 0%; with NEK2 (setting [1]), 0%; in the experiment on NEK3 (setting [1]), 0%; in the experiment with NEK4 (setting [1]), 11%. Besides, the “%Inh” value with NEK5 (setting [1]) is reported as 17%; in the experiment with NEK6 (setting [1]), 0%.

Regarding `Cc1ccc(NC(=O)Nc2cccc(C(F)(F)F)c2)cc1` [GSK955403], the “%Inh” value was 57% in the experiment with MST2 (1 µM); 16% in the experiment on MST3 (1 µM); 0% with MST4 (1 µM); 0% in the experiment with MTOR (1 µM); 0% with MUSK (1 µM); 22% in the experiment on MYLK2 (1 µM). For the same compound, the “%Inh” value in the experiment on MYLK4 (1 µM) is on record as 0%; with MYLK (1 µM), 32%; in the experiment on MYO3A (1 µM), 9%; with MYO3B (1 µM), 0%; with NDR1 (1 µM), 15%; in the experiment on NDR2 (1 µM), 17%. In addition, the “%Inh” value turned out to be 24% with NEK10 (1 µM); 0% in the experiment with NEK11 (1 µM); 7% with NEK1 (1 µM); 3% in the experiment with NEK2 (1 µM); 5% in the experiment on NEK3 (1 µM); 0% in the experiment with NEK4 (1 µM). The “%Inh” value in the experiment with NEK5 (1 µM) and in the experiment with NEK6 (1 µM) was 0% in each case.

With `Fc1cc(Cl)ccc1Nc1ccnc2cc(-c3ccc(CN4CCCCC4)o3)ccc12` [GW560116], the “%Inh” value was 0% in the experiment with MST2 (setting [1]); 15% with MST3 (setting [1]); 0% in the experiment on MST4 (setting [1]); 0% in the experiment on MTOR (setting [1]); 0% in the experiment with MUSK (setting [1]); 27% in the experiment with MYLK2 (setting [1]). Besides, the “%Inh” value is listed as 5% with MYLK4 (setting [1]); 11% in the experiment on MYLK (setting [1]); 31% in the experiment with MYO3A (setting [1]); 0% in the experiment on MYO3B (setting [1]); 9% in the experiment with NDR1 (setting [1]); 18% in the experiment with NDR2 (setting [1]). Besides, the “%Inh” value came out at 5% in the experiment with NEK10 (setting [1]); 4% in the experiment with NEK11 (setting [1]); 0% with NEK1 (setting [1]); 0% in the experiment with NEK2 (setting [1]); 0% with NEK3 (setting [1]); 0% in the experiment with NEK4 (setting [1]). Moreover, the “%Inh” value in the experiment with NEK5 (setting [1]) came to 4%; in the experiment with NEK6 (setting [1]) it was 0%.
